Assay outcomes (PubChem)
HT1080-NT tox: kills 2HG-producing HT-1080-NT fibrosarcoma cells; HT-1080-NT fibrosarcoma viability, CellTiter-Glo ATP luminescence, 48 h; Potency, µM (highest dose often 46.1 µM), usual class: cytotoxic; hit rate 1.6% among 360,000;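 further: NT is the 2HG producing partner of a matched IDH1 knockdown line; nearly all actives have a fitted effect of over 55% in size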
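Viability by CellTiter-Glo luminescence after 48 h compound exposure at 37C of HT-1080-NT cells (750/well, RPMI, 5% FBS). % activity scaled between DMSO wells and medium-only wells, then curve-fitted and categorized by curve class.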
TDP1 cell CPT: growth inhibition of DT40 Tdp1-/-;hTDP1 cells with camptothecin (screen for TDP1 inhibitors) | hit rate 12% among 420,000 | AID 686979 | Potency, µM (doses to about 46.2 µM), most hits filed as inhibitors | chicken DT40 Tdp1-/-;hTDP1 cells + 20 nM CPT, ATP luminescence, 48 h; further: nearly all actives have a fitted effect of over 55% in size
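Chicken DT40 Tdp1-/- cells complemented with human TDP1, 400 cells/well, exposed to compounds plus 20 nM camptothecin for at least 48 h at 37 C; viability read as ATP content by CellTiter-Glo luminescence.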
DT40 TDP1 no CPT: qHTS for Inhibitors of human tyrosyl-DNA phosphodiesterase 1 (TDP1): qHTS in cells in absence of CPT | DT40 Tdp1-/- hTDP1 cells, no CPT, ATP luminescence, 48 h | Potency, µM (top dose mostly 46.2 µM), most hits filed as inhibitors | hit rate 15% among 420,000; further: nearly all actives have a fitted effect of over 55% in size
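Chicken DT40 Tdp1-/- cells stably complemented with human TDP1 were seeded at 400 cells/well with DMSO in place of 20 nM camptothecin. After compound pinning, cells grew at least 48 hr at 37 °C; viability read by CellTiter-Glo luminescence.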
ELG1 repair inh: blocks ELG1-dependent DNA repair in HEK293T cells | HEK293T ELG1-luciferase reporter, luminescence, 16 h; DNA damage induced by 5-fluorouridine | Potency, µM (doses to about 46.1 µM), usual class: inhibitors | hit rate 2.3% among 330,000 | AID 504467; further: nearly all actives have a fitted effect of over 55% in size
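In this reporter screen, reduction of luminescence relative to DMSO vehicle indicated activity. Compounds and 5-fluorouridine were added together to 2,000 cells per well, incubated for 16 hr at 37 °C, then developed with ONE-Glo.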
HT1080 IDH1KD tx: kills HT-1080 cells with IDH1 knockdown | HT-1080 IDH1 knockdown viability, ATP luminescence, 48 h | Potency, µM (titrated, usually from 46.1 µM), hits mostly cytotoxic | hit rate 2% among 360,000 | AID 686971
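Using the IDH1-knockdown HT-1080 line run in the same batch and compound series as the NT line, viability after 48 h at 37 °C was determined by CellTiter-Glo luminescence and expressed as % activity.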
IL1B secr inh: inhibitors of inflammasome signaling (IL-1 beta secretion). THP-1 LPS/ATP IL-1B secretion, AlphaLISA, 16 h; stronger effect = lower value. activity change, % at 57.5 µM. hit rate 4.7% among 360,000; in the data active means activity change below about -50%; inconclusive means mostly about -30% to -49%
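THP-1 cells pretreated 1 hr with compounds (up to 57.5 uM final), then stimulated with LPS (250 ng/mL final) plus ATP (1.25 mM final); secreted IL-1B measured by AlphaLISA after 16 hr, decreased signal indicating inhibition.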
Large screens that a line does not name were inactive; ! = a repeat was not active. Hits are enriched below; roughly 19% of the tested compounds scored in any of these assays. Unless noted, the call rests on the fitted dose curve; in most records, active means well fitted curve in the direction sought with a large enough effect; inconclusive means small, poorly fitted or top-dose-only effect, or another doubt; inactive means no such curve, though single readings can be large; an effect the other way counts as inactive or inconclusive.

Cc1ccc(CN(C)C(=O)C2CCC(=O)N(C3CCCCCC3)C2)cc1 (centres undefined)	none
CCN(CC(=O)Nc1c(F)cccc1F)C(=O)CNC(=O)c1cccc(C)c1	none
COCCNCc1ccc(C(C)C)cc1	ELG1 repair inh inconclusive
Cn1c(=O)c2sccc2n2c(CCCC(=O)Nc3ccc(F)cc3F)nnc12	DT40 TDP1 no CPT inconclusive
CCOc1ccc(N(CC(=O)Nc2ccc(C)cc2)S(=O)(=O)c2c(C)noc2C)cc1	TDP1 cell CPT inconclusive, ELG1 repair inh inconclusive
Cc1ccc(-c2nnc(Cc3ccc(Cl)cc3)o2)cc1	DT40 TDP1 no CPT inconclusive, ELG1 repair inh inconclusive
COc1cccc(Nc2nc3cc(Cl)c(Cl)cc3nc2-n2nc(C)cc2C)c1	none (no result: HT1080-NT tox, ELG1 repair inh, HT1080 IDH1KD tx, IL1B secr inh)
Cc1ccc(-c2csc(NC(=O)c3ccc(S(=O)(=O)N4CCc5ccccc54)cc3)n2)cc1	DT40 TDP1 no CPT inconclusive
Cc1ccccc1-c1cnc(C(O)c2ccc(F)cc2C)[nH]1 (centres undefined)	TDP1 cell CPT inconclusive, DT40 TDP1 no CPT inconclusive (no result: ELG1 repair inh)
CCN(CC)C(=O)c1oc2ccc(S(=O)(=O)N3CCCCCC3)cc2c1C	HT1080-NT tox inconclusive, TDP1 cell CPT inconclusive, DT40 TDP1 no CPT 23µM
CCC(C(=O)NC(C)(C)C)n1c(C(c2ccccc2)c2ccccc2)nc2ccccc21 (centres undefined)	TDP1 cell CPT 18µM, DT40 TDP1 no CPT inconclusive (no result: ELG1 repair inh)
CCCC(=O)OCC(=O)NCc1ccc(Cl)cc1	none
Cc1cc(NCCN(C)C)n2nc(-c3cccs3)cc2n1	IL1B secr inh -100
COCCNc1nc(NCc2cccc(Cl)c2)c2cnn(C)c2n1	TDP1 cell CPT inconclusive, DT40 TDP1 no CPT 14.6µM (no result: HT1080-NT tox, ELG1 repair inh, HT1080 IDH1KD tx, IL1B secr inh)
Cc1ccc(C(=O)NCCn2c(C)cc3ccccc32)cc1C	TDP1 cell CPT 12µM, DT40 TDP1 no CPT 10µM (no result: HT1080-NT tox, ELG1 repair inh, HT1080 IDH1KD tx, IL1B secr inh)
Cn1cnnc1Sc1cc(N2CCN(S(=O)(=O)c3ccc4ccccc4c3)CC2)ccc1[N+](=O)[O-]	TDP1 cell CPT inconclusive, DT40 TDP1 no CPT inconclusive
CCCc1nc2c(C)cc(Br)cn2c1Cc1ccc(OC)cc1C	HT1080-NT tox inconclusive, TDP1 cell CPT inconclusive, DT40 TDP1 no CPT 21µM, HT1080 IDH1KD tx inconclusive (no result: ELG1 repair inh)
CC1CCN(Cc2ccc(-c3nnn(CC(=O)Nc4ccccc4Cl)n3)cc2)CC1	TDP1 cell CPT 16µM, DT40 TDP1 no CPT 21µM, ELG1 repair inh inconclusive
Cc1ccccc1NC(=O)NCc1ccc2c(c1)OCO2	ELG1 repair inh inconclusive
O=C(CN1CCCCC1)Nc1nc(-c2ccc(Cl)cc2)cs1	TDP1 cell CPT inconclusive, IL1B secr inh -82
Cc1cccc(OCC(=O)Nc2ccncc2)c1C	TDP1 cell CPT 12µM, DT40 TDP1 no CPT 8.2µM, HT1080 IDH1KD tx inconclusive
CCOc1ccc(N(CC(=O)Nc2cccc(OC)c2)S(=O)(=O)c2c(C)noc2C)cc1	TDP1 cell CPT 13µM, DT40 TDP1 no CPT 18.4µM, ELG1 repair inh inconclusive
CN=C(NC#N)NCCSCc1csc(N=C(N)N)n1	none (no result: HT1080-NT tox, ELG1 repair inh, HT1080 IDH1KD tx, IL1B secr inh)
CN1C[C@@H]2C(c3ccc(C(F)(F)F)cc3)C3(c4cccnc4)CC2(C3)[C@H]1c1ccccc1 (some centres undefined)	HT1080-NT tox inconclusive, TDP1 cell CPT inconclusive, DT40 TDP1 no CPT 18µM, IL1B secr inh inconclusive
Cc1ccc(S(=O)(=O)N2[C@H](CC(=O)c3ccc(F)cc3)OC[C@@H]2C(C)C)cc1	TDP1 cell CPT inconclusive, DT40 TDP1 no CPT inconclusive (no result: ELG1 repair inh)
Cc1ccc(S(=O)(=O)N2CCOCC2)cc1C(=O)Nc1nc(-c2cccnc2)cs1	DT40 TDP1 no CPT inconclusive, ELG1 repair inh 12µM
O=C(O)CO.[NH2-].[NH2-].[Pt+2]	none (no result: HT1080-NT tox, ELG1 repair inh, HT1080 IDH1KD tx, IL1B secr inh)
